High-throughput results as filed in PubChem BioAssay.
ASM inhibitor: inhibitors of human secretory acid sphingomyelinase. P17405. placental ASM, HMU-PC fluorogenic substrate, 60 min. Potency, µM (highest dose often 57.5 µM), actives largely listed as inhibitors. 340,000 compounds, 0.006% hits
Target sequence (P17405 47-631 limits assumed): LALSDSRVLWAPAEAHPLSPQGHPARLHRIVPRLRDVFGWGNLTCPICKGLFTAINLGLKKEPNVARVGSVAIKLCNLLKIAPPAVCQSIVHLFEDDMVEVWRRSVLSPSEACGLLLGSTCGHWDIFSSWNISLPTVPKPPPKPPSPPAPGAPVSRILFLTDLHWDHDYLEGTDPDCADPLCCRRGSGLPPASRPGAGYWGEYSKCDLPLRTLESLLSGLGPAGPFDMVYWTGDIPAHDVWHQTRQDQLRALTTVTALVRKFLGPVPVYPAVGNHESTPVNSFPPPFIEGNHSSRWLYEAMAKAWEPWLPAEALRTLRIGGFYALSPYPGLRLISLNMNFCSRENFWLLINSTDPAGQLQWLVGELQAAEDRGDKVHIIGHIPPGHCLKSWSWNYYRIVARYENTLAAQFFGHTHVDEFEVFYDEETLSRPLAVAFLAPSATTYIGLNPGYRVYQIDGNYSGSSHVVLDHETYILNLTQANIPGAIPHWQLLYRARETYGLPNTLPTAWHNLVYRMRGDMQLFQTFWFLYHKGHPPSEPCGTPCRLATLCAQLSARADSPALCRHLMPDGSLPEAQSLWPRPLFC
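Fluorescence read-out (Ex 386 nm, Em 447 nm) after stopping the reaction at pH 10. Enzyme: ASM from human placenta; substrate HMU-PC0, 9 uM final; 60 min, 37 °C. Compound preincubation 10 min, ambient temperature.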
HepG2 viability: kills HepG2 cells in TGF-b inhibitor counter-screen; Potency, µM (top dose mostly 46.1 µM), actives largely listed as cytotoxic; AID 588856; HepG2 CAGA-GFP viability, ATP luminescence, 18 h; 410,000 compounds, 0.76% hits
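CellTiter-Glo luminescence gave cytotoxicity after 18 hours at 37 degrees C. The cells were HepG2 CAGA-GFP in 1% FBS DMEM, stimulated with 500 pg/mL TGF-beta after compound addition. %Activity was normalised to no-cell wells (complete cell-killing) and DMSO (no toxicity), and curves were fitted and classified.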
TDP1 cell noCPT: qHTS for Inhibitors of human tyrosyl-DNA phosphodiesterase 1 (TDP1): qHTS in cells in absence of CPT; DT40 Tdp1-/- hTDP1 cells, no CPT, ATP luminescence, 48 h; Potency, µM (highest dose often 46.2 µM), usual class: inhibitors; AID 686978, 2013; 420,000 compounds, 15% hits; note: nearly all actives have a fitted effect of over 55% in size
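Luminescent ATP content (CellTiter-Glo) served as the growth readout. Knockout chicken DT40 cells expressing human TDP1 were exposed to compounds without camptothecin for a minimum 48 hr at 37 °C.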
IL1B secr inh: blocks inflammasome-driven IL-1 beta release; 360,000 compounds, 4.7% hits; AID 743279; THP-1 LPS/ATP IL-1B secretion, AlphaLISA, 16 h; hits give low values; activity change, % at 57.5 µM; in the data active = activity change below about -50%; inconclusive = mostly about -30% to -49%
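THP-1 cells pretreated 1 hr with compounds (up to 57.5 uM final), then stimulated with LPS (250 ng/mL final) plus ATP (1.25 mM final); secreted IL-1B measured by AlphaLISA after 16 hr, decreased signal indicating inhibition.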
TDP1 cell CPT: DT40-hTDP1 cell growth loss with CPT. 420,000 compounds, 12% hits. Potency, µM (titrated, usually from 46.2 µM), hits mostly inhibitors. chicken DT40 Tdp1-/-;hTDP1 cells + 20 nM CPT, ATP luminescence, 48 h; note: nearly all actives have a fitted effect of over 55% in size
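Chicken DT40 Tdp1-/- cells complemented with human TDP1, 400 cells/well, exposed to compounds plus 20 nM camptothecin for at least 48 h at 37 C; viability read as ATP content by CellTiter-Glo luminescence.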
TGFb inhibitor: inhibitors of TGF-b signaling. HepG2 CAGA-GFP TGF-b/SMAD3 reporter, GFP fluorescence, 18 h; TGF-beta stimulated, 500 pg/mL final. Potency, µM (top dose mostly 46.1 µM), hits mostly inhibitors. 410,000 compounds, 1.2% hits; note: nearly all actives have a fitted effect of over 65% in size
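Read-out: total well GFP (ex488/em500-530) summed from mean per-cell fluorescence. Cells: HEPG2 CAGA-GFP, 1% FBS DMEM, 18 h at 37 degrees C with 500 pg/mL final TGF-beta. Unstimulated wells served as the full-inhibition control; stimulated DMSO wells = 0%.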
Large screens that a line does not name were inactive. Hits are enriched below; roughly 19% of the tested compounds scored in any of these assays. Unless noted, calls come from the whole dose curve; as a rule, active = well fitted curve in the direction sought with a large enough effect; inconclusive = small, poorly fitted or top-dose-only effect, or another doubt; inactive = no such curve, though single readings can be large; an effect the other way counts as inactive or inconclusive.

COc1cc(NC(=O)CCS(=O)(=O)c2nc(-c3cccs3)cc(C(F)(F)F)n2)cc(OC)c1OC	HepG2 viability 11µM, TDP1 cell noCPT 6.5µM, TDP1 cell CPT 4.1µM, TGFb inhibitor 13µM (no result: ASM inhibitor, IL1B secr inh)
O=C(/C=C/c1ccc([N+](=O)[O-])cc1)NCc1ccccn1	TDP1 cell CPT inconclusive
CC(C)c1ccc2oc(-c3ccc(Cl)c(NC(=O)Cc4ccccc4)c3)nc2c1	none (no result: ASM inhibitor, IL1B secr inh)
O=c1c(Cc2c(F)cccc2Cl)c(O)ccn1CCCn1ccnc1	none
COc1cccc(CNCc2ccc(OC)c3ccccc23)c1OC	TDP1 cell noCPT 16µM, IL1B secr inh -84, TDP1 cell CPT 21µM, TGFb inhibitor inconclusive
COc1ccc(Nc2nc3cc(-c4ccsc4)sc3c(=O)n2C)cc1OC	TDP1 cell noCPT inconclusive, TDP1 cell CPT 13µM (no result: ASM inhibitor)
O=C(Nc1ccccc1F)c1ccc2sc([C@@H]3O[C@H](CO)[C@H](O)[C@H](O)[C@H]3O)nc2c1	none (no result: ASM inhibitor)
CN(Cc1ccco1)C(=O)C1CCC(=O)N(CCc2cccc(F)c2)C1 (centres undefined)	TDP1 cell noCPT inconclusive, TDP1 cell CPT inconclusive
C/C(=C\C(=O)OCCCCCCCCC(=O)O)C[C@@H]1OC[C@H](C[C@@H]2O[C@H]2[C@@H](C)[C@H](C)O)[C@@H](O)[C@H]1O	TDP1 cell noCPT 1.46µM, TDP1 cell CPT 1.03µM
COc1ccc(-c2cc(C(=O)N3CCCC(C(F)(F)F)C3)c3ccccc3n2)cc1 (centres undefined)	TDP1 cell noCPT inconclusive, TDP1 cell CPT inconclusive
CC1CC1c1ccc(/C=C(\C#N)C(=O)Nc2ccc(Cl)cc2)o1 (centres undefined)	TDP1 cell noCPT 16µM, TDP1 cell CPT inconclusive
Cc1ccc(NC(=O)Cn2c(=O)c(C)nc3ccccc32)cc1	none
CC#CCN(Cc1ccco1)C(=O)C1CCC(=O)N(CCc2cccc(F)c2)C1 (centres undefined)	TDP1 cell noCPT 14.6µM, TDP1 cell CPT 20.6µM (no result: ASM inhibitor)
COc1cccc(NC(=O)Nc2nnc([C@@H]3C[C@H](O)[C@@H](CO)O3)s2)c1	TDP1 cell noCPT inconclusive (no result: ASM inhibitor)
COc1ccc(-n2c(=O)c(-c3cccc(Cl)c3)nc3cncnc32)cc1	none (no result: ASM inhibitor, HepG2 viability, IL1B secr inh, TGFb inhibitor)
CN(C(=O)c1cccc(NC(=O)Cc2ccc(NC(=O)C3CCN(C(=O)C4CCC4)CC3)cc2)c1)C1CCCC1	none
O=C(O)c1cc(NC(=O)c2ccc(Cl)c([N+](=O)[O-])c2)cc(C(=O)O)c1	none
COc1ccc(CNC(=O)CN(C(=O)c2csnn2)c2cccc3ccccc23)cc1	none
CCCCCCCC/C=C\C/C=C\C/C=C\CCCC(=O)NCCO	none (no result: ASM inhibitor, HepG2 viability, IL1B secr inh, TGFb inhibitor)
COc1ccc(/C=N/NC(=O)CSc2ccccn2)cc1OC	none
Cn1c(=O)c2c(SCC(=O)N3CCCc4ccccc43)nc(CC(C)(C)C)nc2n(C)c1=O	TDP1 cell noCPT inconclusive, TDP1 cell CPT inconclusive
CCOc1ccc(NC(=O)CC2SC(=O)N(c3ccccc3)C2=O)cc1 (centres undefined)	TDP1 cell noCPT 2.91µM, TDP1 cell CPT 1.16µM
COc1ccc(NC(=O)c2c(NCc3cccs3)sc3c2CCCC3)c(OC)c1	TDP1 cell noCPT 16µM, TDP1 cell CPT 16µM, TGFb inhibitor inconclusive (no result: ASM inhibitor, IL1B secr inh)
COc1ccc(NC(=O)/C=C/c2ccc(OC(F)F)cc2)cn1	TDP1 cell noCPT inconclusive, IL1B secr inh -54
COc1cc(CCC(=O)N2CC(C)OC(C)C2)cc(OC)c1OC (centres undefined)	none
Cc1cccc(-n2c(SCC(=O)N3CC(=O)Nc4ccccc43)nc3ccccc3c2=O)c1	TDP1 cell noCPT 23µM, IL1B secr inh inconclusive, TDP1 cell CPT inconclusive
O=S(=O)(Nc1nc2ccccc2nc1N1CCN(CCO)CC1)c1cc(F)ccc1F	TDP1 cell CPT 23µM
Fc1ccc(N2CCN(C(c3cccs3)c3nnnn3CCc3ccccc3)CC2)cc1 (centres undefined)	TDP1 cell noCPT 23µM, TDP1 cell CPT inconclusive
CN(Cc1ccccc1)C(=O)c1cccc(NC(=O)Cc2cccc(NC(=O)C3CCN(C(=O)c4ccccc4)CC3)c2)c1	TDP1 cell noCPT inconclusive, TDP1 cell CPT inconclusive
O=C(NCCS(=O)(=O)N1CCN(c2ccccc2F)CC1)c1ccc(Br)cc1	none
COc1cc(/C=C/C(=O)OCC(=O)NC(=O)NC23CC4CC(CC(C4)C2)C3)ccc1OCC#N	TDP1 cell noCPT 20.6µM, IL1B secr inh inconclusive, TDP1 cell CPT inconclusive
COC(=O)COc1ccc(C(=O)Cn2c(NCCCO)nc3ccccc32)cc1	IL1B secr inh -93.2
Cc1ncsc1CCSc1nc2ccccc2c(=O)n1C	TDP1 cell noCPT 23µM, TDP1 cell CPT inconclusive
CSc1ncccc1C(=O)NC1CCCc2c1cnn2-c1ccc(C)c(C)c1 (centres undefined)	TDP1 cell noCPT 7.31µM, TDP1 cell CPT 8.2µM
CC(C)C[C@@H](CN1CCCC1CN1C(=S)NC[C@@H]1Cc1ccccc1)N1C[C@H](Cc2ccccc2)N(CCc2ccccc2)C1=S (some centres undefined)	TDP1 cell noCPT 9.2µM, TDP1 cell CPT inconclusive (no result: ASM inhibitor, HepG2 viability, TGFb inhibitor)
CCOc1ccccc1NC(=O)CSc1nc2c(oc3ccccc32)c(=O)n1Cc1ccco1	TDP1 cell noCPT 20.6µM, TDP1 cell CPT 16.4µM, TGFb inhibitor inconclusive (no result: ASM inhibitor, IL1B secr inh)
COc1ccccc1CC(=O)Nc1ccc(S(=O)(=O)N2CCOCC2)cc1	none
NS(=O)(=O)c1ccc(NC(=O)COC(=O)COc2ccc3ccccc3c2)cc1	none
O=S(=O)(NC1CC1)c1ccccc1	none
CC(C)C[C@@H](CN1CCC[C@@H]1CN1C(=O)C(=O)NC[C@@H]1Cc1ccccc1)N1C[C@H](Cc2ccccc2)N(CC2CCCCC2)C(=O)C1=O	TDP1 cell noCPT 16µM, IL1B secr inh inconclusive, TDP1 cell CPT inconclusive (no result: ASM inhibitor, HepG2 viability, TGFb inhibitor)
CCCc1[nH]c2ccc(C(=O)OC)cc2c1CCC	TDP1 cell noCPT inconclusive, TDP1 cell CPT inconclusive
Cc1ccccc1NC(=O)CSc1nnc(C)c(=O)[nH]1	none
COCCNC(=O)CN1C(=O)c2cccnc2Sc2ccccc21	none (no result: ASM inhibitor, IL1B secr inh)
CN(C(=O)CSc1nnc(CNC(=O)c2ccccc2)o1)c1ccccc1	none
